Screens (PubChem)
A selection: hits, their analogues and other compounds. The true share with any hit is near 4.7%.
TRHR PAM = TRH receptor (human) allosteric enhancement; P34981; TRHR cells, fluo-8 calcium fluorescence, EC20 TRH enhancement; enhancement, % at 2 µM; actives 0.66% (n = 360,000); in the data active means enhancement above about 30%
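TRHR-expressing cells loaded with fluo-8 calcium dye were read kinetically (ex 480/em 530) during compound addition, then stimulated with an EC20 of TRH (10 nM final). Enhancement of the Gq-mediated intracellular calcium response was scored.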
D1 PAM = human D1 dopamine receptor positive modulation. potentiation, % at 10 µM. actives 0.036% (n = 360,000). HEK293 TREx D1 cells, calcium flux, dopamine EC20 potentiation. P21728; in the data active means potentiation above about 30%
Target sequence (P21728 whole entry, looked up): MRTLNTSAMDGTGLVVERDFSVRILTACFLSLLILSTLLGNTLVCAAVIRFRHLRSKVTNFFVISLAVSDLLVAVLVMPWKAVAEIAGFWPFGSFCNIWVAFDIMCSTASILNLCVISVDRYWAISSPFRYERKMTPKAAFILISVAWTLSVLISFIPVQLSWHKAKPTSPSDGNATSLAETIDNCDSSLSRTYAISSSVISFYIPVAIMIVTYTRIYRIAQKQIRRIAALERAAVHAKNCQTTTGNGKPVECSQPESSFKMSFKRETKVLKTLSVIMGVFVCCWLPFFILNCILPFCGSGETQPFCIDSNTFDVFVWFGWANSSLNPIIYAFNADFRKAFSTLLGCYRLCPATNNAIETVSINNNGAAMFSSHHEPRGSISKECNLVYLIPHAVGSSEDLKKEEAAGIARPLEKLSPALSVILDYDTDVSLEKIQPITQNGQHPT
D1 antagonist = human D1 dopamine receptor antagonism; P21728; HEK293 TREx D1 cells, calcium flux, dopamine EC80; stronger effect = lower value; activity change, negative = inhibition, % at 10 µM; actives 3.2% (n = 360,000); AID 504652; in the data active means activity change below about -30%
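Antagonism measured as reduced calcium response to an EC80 dopamine addition following 180 s compound pre-read; cells were inducible HEK293 Trex D1 plated overnight at 30 C, read kinetically at 1 cycle/sec.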
D1 agonist = human D1 receptor agonism | AID 504660 | HEK293 T-REx D1 cells, calcium flux, agonist mode | P21728 | actives 1% (n = 360,000) | activation, % at 2 µM
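Agonism was scored from calcium flux recorded over 180 s (1 read/s) after pintool compound addition, following a 10-cycle baseline. Cells were inducible force-coupled HEK293 TREx D1, plated overnight at 30 C and loaded with no-wash calcium dye.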
TRHR agonist = TRH receptor (human) agonism. TRHR cells, calcium flux fluo-8, FDSS agonist mode. activation, % at 2 µM. actives 0.18% (n = 360,000). AID 493084
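TRHR-expressing cells loaded with fluo-8 calcium dye; 23 nL library compound pin-transferred, kinetic FDSS fluorescence (Ex 480/Em 530) recorded about 180 s for agonist-induced calcium release, before a 10 nM TRH EC20 addition for potentiator mode.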
Hits are given with their value; 0 = inactive; - = not tested or not shown. Unless noted, no stated cut-off is given here; in the data, active means activation above about 30%; inactive means the rest.

SMILES	TRHR PAM	D1 PAM	D1 antagonist	D1 agonist	TRHR agonist
CC(=O)c1ccc(N2CCN(C(=O)CCCCn3c(=O)[nH]c4ccccc4c3=O)CC2)cc1	0	0	-32	0	0
CC(C)(C)NC(=O)CCn1nc(-c2ccc(Cl)cc2)c2ccccc2c1=O	0	0	0	0	0
C#CCOCCOCCOCCNc1nc(N2CCN(C(=O)CCCCCCCCCCNC(=O)[C@H](CCCCN)n3cc(C)nn3)CC2)nc(N2CCN(C(=O)CCCCCCCCCCNC(=O)[C@H](CCCCN)n3cc(CCCC(=O)O)nn3)CC2)n1	0	0	0	30	0
Cc1nnc(N)nc1C	0	0	-38.4	0	0
CCOc1ccc(NC(=O)[C@H]2O[C@@H]3OC(C)(C)O[C@@H]3[C@H]3OC(C)(C)O[C@H]32)cc1	0	0	0	0	0
CC(=O)c1ccc(OCc2cc(C(=O)N3CCOCC3)no2)cc1	0	0	0	0	0
Cc1ccc(OCC(=O)Nc2ccc(Cl)c(-c3nc4ncccc4o3)c2)c(C)c1	0	0	0	0	0
COc1ccc2c(c1OC)C[N+]1([O-])CCc3cc4c(cc3C1C2)OCO4 (stereo not drawn)	0	0	-38	0	0
COc1cccc(CN(Cc2ccco2)C(c2ccc(F)cc2)c2nnnn2C(C)(C)C)c1 (stereo not drawn)	0	0	-34	0	0
CCOc1ccc(NS(=O)(=O)c2ccc(C(=O)N3CC(C)OC(C)C3)cc2)cc1 (stereo not drawn)	0	0	-59.5	112.9	0
N#CN1CCC(NC(=O)c2ccc(C(F)(F)F)cc2)CC1	0	0	0	0	0
Nc1cccc2c1C(=O)N(C(=O)/C=C/c1cccc(F)c1)C2=O	30.9	0	0	0	0
Cc1oc(-c2cccc(Cl)c2)nc1CN1CCC(C(=O)NCc2ccco2)CC1	0	0	0	0	0
COc1ccc(N2CCN(C(=O)C3CCN(S(=O)(=O)c4cn(C)cn4)CC3)CC2)cc1	0	0	0	0	0
COCCCNC(=O)CCC(=O)N1Cc2cccc(OC)c2Oc2ncccc21	0	0	0	0	0
Cc1ccc(Oc2ccc(Oc3ccc(C)cc3)nn2)cc1	0	0	0	44.0	0
CCc1ccc(CNC(=O)c2nn(-c3ccc(C)c(C)c3)nc2CO)cc1	0	0	0	0	0
COc1ccc2oc(=O)c(C(=O)N3CCN(C(=O)c4ccccc4)CC3)cc2c1	0	0	0	0	0
CCOC(=O)N1CCN(C(=S)NC2CCCC2)CC1	33	0	0	0	0
COc1ccc(C(=O)NC(=S)N2CCN(c3ccc([N+](=O)[O-])cc3)CC2)cc1	0	0	-31	0	0
CCN(CC)c1ccc(NC(=O)c2cccn2-c2nnc(N3CCCCC3)s2)c(C)c1	0	0	0	0	0
CC(C)c1nc2ccc(C(=O)NCc3ccc(F)cc3)cc2o1	0	0	0	0	0
CC(C)Nc1cc(N2CCN(C3CCCCC3)CC2)c2noc3c2c1C(=O)c1ccccc1-3	0	0	0	0	0
COC(=O)c1ccc(OCC(O)CN2C(=O)c3ccccc3S2(=O)=O)cc1 (stereo not drawn)	0	0	-40	0	0
CCc1cccc(NC(=O)c2nc(-c3ccncc3)no2)c1	0	0	0	0	0
SMILES	TRHR PAM	D1 PAM	D1 antagonist	D1 agonist	TRHR agonist
CCN1CCCC1CNC(=O)c1cc(OC)c(OC)c(OC)c1 (stereo not drawn)	0	0	0	0	0
CCOc1ccc(C2CC(=O)Nc3c2c(=O)[nH]c2ncnn32)cc1 (stereo not drawn)	0	0	0	0	0
Clc1ccc(OCc2nc(-c3ccc(Br)o3)no2)cc1	0	0	-40	0	0
CCC(=O)NC(c1ccc([N+](=O)[O-])cc1)c1c(O)ccc2ccccc12 (stereo not drawn)	0	0	-37	0	0
O=C(NC(=S)Nc1nc(-c2ccccc2)cs1)c1cncc(Br)c1	0	0	0	37.4	0
Cc1cccc(N2CCN(C(=O)C3CCCN(S(=O)(=O)c4ccc(Br)s4)C3)CC2)c1C (stereo not drawn)	0	0	0	0	0
Cc1ccccc1NC(=O)CCC(=O)N/N=C/c1ccncc1	0	0	-40	0	0
O=c1oc2c(CN3CCCCCC3)c(O)ccc2cc1-c1nc2ccccc2[nH]1	0	0	0	241	0
CCOC(=O)c1sc(Nc2cccc(C)c2C)nc1C	0	0	0	31	0
Nc1c(C(=O)Nc2ccc(F)cc2)sc2nc(-c3cccs3)cc(C(F)(F)F)c12	0	0	-44	265	100
O=C(NCCN1CCN(c2ccccc2)CC1)Nc1ccc(Cl)cc1	0	0	-32	30	0
CS(=O)(=O)N1CCC(C(=O)NCc2ccc3c(c2)OCO3)CC1	0	0	-35	0	0
C=CCN(Cc1ccc(Cl)s1)C(=O)c1cc(S(=O)(=O)N2CCOCC2)ccc1F	0	0	0	0	0
CC1=C(c2ccc(C)cc2)S(=O)(=O)N(CC(=O)O)C1=O	0	0	0	0	0
CCOc1ccc(C(=O)Nc2ccc(N3CCN(C)CC3)cc2)cc1Br	0	0	-35	0	0
COC(=O)c1nc(Cl)c(Cl)c(N)c1Cl	0	0	-31.3	0	0
CCN(c1ccccc1)c1nnc(NC(=O)Nc2ccc(Br)c(C)c2)s1	0	0	0	0	0
Cc1cc(C)nc(NC(=NCCc2c[nH]c3ccc(Cl)cc23)NC(=O)c2ccccc2C)n1	0	0	0	0	0
Cc1ccc(S(=O)(=O)NCCN2CCN(S(=O)(=O)c3ccccc3Cl)CC2)cc1	0	0	-53	0	0
COc1cc(OC)c(N(C)C(=O)c2sc3nc4n(c(=O)c3c2C)CCCC4)cc1Cl	0	0	0	0	0
COc1ccc(-n2c(SCC(=O)c3ccccc3)nc3c([nH]c4ccccc43)c2=O)cc1	0	0	0	0	0
CC(C)NS(=O)(=O)c1ccc(OCC(=O)Nc2ccc3c(c2)OCO3)cc1	0	0	0	0	0
CC(C)Cc1nnc(NC(=O)CCC(=O)N2CCN(c3ccc([N+](=O)[O-])cc3)CC2)s1	0	0	0	0	0
CN(C)c1ccc(CNC(=O)c2ccc3nc(CCc4ccccc4)oc3c2)cc1	0	0	0	0	0
COc1ccc(CNc2ncnc3onc(-c4ccc(F)cc4)c23)cc1	0	0	0	0	0
SMILES	TRHR PAM	D1 PAM	D1 antagonist	D1 agonist	TRHR agonist
CCC(=O)N1c2ccc(S(=O)(=O)CCC(=O)NCc3cccc(OC)c3)cc2CC1C (stereo not drawn)	0	0	0	0	0
COc1ccc(OC)c(CCNC(=O)CCn2c(=O)c3cccn3c3cccnc32)c1	0	0	0	0	0
Nc1c(-c2nc(-c3ccc4c(c3)OCO4)cs2)c2ccccn2c1C(=O)c1ccccc1	0	0	-40.9	0	0
COc1ccc(CNC(=O)c2c(C)cc(=O)oc2C)cc1	0	0	-33	0	0
Cc1cc2c(c(=O)o1)C(Cc1ccccc1)C(C#N)=C(N)O2 (stereo not drawn)	0	0	-56	0	0
Cc1ccc(NC(=O)CSc2n[nH]c(N)n2)cc1S(=O)(=O)N1CCOCC1	0	0	-64.5	0	0
